# Experimental data taken from the supplement of paper PMC6555819.
# Test system: RARg:RXRa (NR concentration 270 nM, RXRa partner concentration 90 nM)
# Assay: PBM binding z-score (relative to random genomic background probes); higher = stronger binding; sequences stand for … in GC…GCGATTGACAGCGTAGAATGAAGG
# Summary of the method: (§1)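 Custom Agilent 4×180K protein-binding microarrays carried double-stranded probes. Their 34-nt variable regions held direct-repeat seeds, single-nucleotide variants, half-site ablations and random human genomic background sequences. Arrays were incubated 1 h with ligand-free nuclear receptor dimers in PBS pH 7.4, 2% milk, 0.02% Triton X-100, 1 mM DTT, 0.2 mg/mL BSA and 0.4 mg/ml salmon testes DNA. Antibodies against each partner (one per run) detected binding, and scanned fluorescence was regression-normalized. Binding z-scores use random background probes as reference.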
row,Sequence,PBM binding z-score
1,AGAATGAGGTTATACGTAGATCATGGAAGAAAGT,2.06
2,ACTCGGAGGACAAAGGTCCGAGCTACGCCAGTGA,0.663
3,TGAATGAGGTTGTAAGATCAGGGAACGTTGCAAA,-0.0347
4,TCTTGTAGATCAACAGGAGGTTTAGAAAGATCGA,-0.145
5,CAAACTAGTTCACGAAAGGTCAAAGTCGAATGAC,6.68
6,GCTCGGAGAACAAGGTCAGAGCTTTGTCCGTAGA,2.39
7,TTACCAAGCTGAAGGTCGTTGATCCCTCTGTAGA,0.152
8,ACTAGTTGGTCAGCTGAGGTCACACATAATTCGG,4.1
9,TCTAGCAGGCCAGAGGGTCTCTCAAGAGGTACGG,-0.564
10,AGAACGAAGGCACGCTGAGTTGATAGCAGAGTAG,-0.198
11,ACTATTAGTTGACTTAGGGCAACCTATACGACGC,0.744
12,GGAACGAGGGCATACGAGTTGATAGCATGGCGAT,1.12
13,AGAATGAGGTTACCAAAGATCAGGCAAACGCTTG,1.97
14,GGAGCGAGGGCAAAGTTGATAGCATCTGTCGACG,1.71
15,TTACCAAGGTGAGCTGAGGTCGTTGGTCCAACTC,1.2
16,TCTTGTAGATCAGCAGGTTAAGAATGCTGGCCAA,-0.0809
17,CCGACTTGGGCAAGGTTACCATAACGCACAGCCA,0.796
18,CTCGAAAGGTCGCTTGAGGTGAGTATACGGATAA,3.95
19,TCTTGTAAATCAAGCAGGTTAAGAAAGCCTGAGT,0.0304
20,TCTCGGAGGACACGAAGGTGAGAGCTTTCCAGAG,0.731

row,Sequence,PBM binding z-score
1,CCTACAGGGCCAAAAAGGTCATTGATGCCGATAA,4.75
2,AGAATGAGGTTATACGTAGAGCAGGGAAGAAAGT,1.69
3,GGAACGAGGGCATTCGAGTTGATAGCCTGGCGAT,0.929
4,CCTGCTAGGTCAATTGTCAGCTAAAGCAGCTCGC,3.24
5,ATCTCTAGGTAGAAGTTCAGTGAATCCCGAGGAT,0.74
6,TCGAGTAGGTTAGGGGCATTCACAATGGCGTCGA,0.234
7,TCATATAGGTTATACAGGTGAAAGTCGGCATCTA,1.73
8,ACAGACAGGTGATGAAGGTAACTCACGCTATCAT,0.28
9,CCTACTGGGCCCAAGGTCATTGATTCCAATGCTC,2.64
10,ACAGACAGGTGATGAAGGTAATTCAGGCTATCAT,0.139
11,AGAACGAGGGCACGCTGACTTGATAGCAGAGTAG,1.84
12,ATATCTAGGTAAAGATAGTTCAGTGAATGCAAAT,0.606
13,GCTGCAAGGTCAGGTTGGTCAGCTAACGGGTACG,4.56
14,GTACCAAGGTGAATAGGTCGTTGTTGAGTAGGCG,2.4
15,TAGCTTAGGTCAGATCGGGCCAGTATACGCTATA,2.89
16,GATACAGGGTCAGCTAGAGGCCGGAGTATGGAAA,5.66
17,ATCTCTAGTTAAGACTCAGTTCAGTGAAGAACGC,0.145
18,GCTAGCAGGCCATTCGGGTCACTCAATGACGGGC,1.85
19,AGCTCTAGGTAACCAAGTTCAGTGAATGCCGAAC,0.159

# Test system: RARg homodimer (NR concentration 270 nM)
# Assay: as above
# Summary of the method: as §1
row,Sequence,PBM binding z-score
1,AGAATGAGGTTATACGTAGATCATGGAAGAAAGT,1.29
2,ACTCGGAGGACAAAGGTCCGAGCTACGCCAGTGA,0.927
3,TGAATGAGGTTGTAAGATCAGGGAACGTTGCAAA,0.0621
4,TCTTGTAGATCAACAGGAGGTTTAGAAAGATCGA,-0.083
5,CAAACTAGTTCACGAAAGGTCAAAGTCGAATGAC,6.48
6,GCTCGGAGAACAAGGTCAGAGCTTTGTCCGTAGA,2.24
7,TTACCAAGCTGAAGGTCGTTGATCCCTCTGTAGA,-0.231
8,ACTAGTTGGTCAGCTGAGGTCACACATAATTCGG,4.13
9,TCTAGCAGGCCAGAGGGTCTCTCAAGAGGTACGG,-0.595
10,AGAACGAAGGCACGCTGAGTTGATAGCAGAGTAG,0.0507
11,ACTATTAGTTGACTTAGGGCAACCTATACGACGC,1.05
12,GGAACGAGGGCATACGAGTTGATAGCATGGCGAT,1.65
13,AGAATGAGGTTACCAAAGATCAGGCAAACGCTTG,1.63
14,GGAGCGAGGGCAAAGTTGATAGCATCTGTCGACG,1.34
15,TTACCAAGGTGAGCTGAGGTCGTTGGTCCAACTC,0.604
16,TCTTGTAGATCAGCAGGTTAAGAATGCTGGCCAA,-0.427
17,CCGACTTGGGCAAGGTTACCATAACGCACAGCCA,0.586
18,CTCGAAAGGTCGCTTGAGGTGAGTATACGGATAA,3.9
19,TCTTGTAAATCAAGCAGGTTAAGAAAGCCTGAGT,-0.176
20,TCTCGGAGGACACGAAGGTGAGAGCTTTCCAGAG,1.55

row,Sequence,PBM binding z-score
1,CCTACAGGGCCAAAAAGGTCATTGATGCCGATAA,4.56
2,AGAATGAGGTTATACGTAGAGCAGGGAAGAAAGT,0.941
3,GGAACGAGGGCATTCGAGTTGATAGCCTGGCGAT,1.41
4,CCTGCTAGGTCAATTGTCAGCTAAAGCAGCTCGC,3.98
5,ATCTCTAGGTAGAAGTTCAGTGAATCCCGAGGAT,0.979
6,TCGAGTAGGTTAGGGGCATTCACAATGGCGTCGA,0.502
7,TCATATAGGTTATACAGGTGAAAGTCGGCATCTA,1.29
8,ACAGACAGGTGATGAAGGTAACTCACGCTATCAT,0.546
9,CCTACTGGGCCCAAGGTCATTGATTCCAATGCTC,2.42
10,ACAGACAGGTGATGAAGGTAATTCAGGCTATCAT,0.241
11,AGAACGAGGGCACGCTGACTTGATAGCAGAGTAG,1.95
12,ATATCTAGGTAAAGATAGTTCAGTGAATGCAAAT,0.877
13,GCTGCAAGGTCAGGTTGGTCAGCTAACGGGTACG,5.49
14,GTACCAAGGTGAATAGGTCGTTGTTGAGTAGGCG,1.05
15,TAGCTTAGGTCAGATCGGGCCAGTATACGCTATA,3.71
16,GATACAGGGTCAGCTAGAGGCCGGAGTATGGAAA,4.38
17,ATCTCTAGTTAAGACTCAGTTCAGTGAAGAACGC,0.575
18,GCTAGCAGGCCATTCGGGTCACTCAATGACGGGC,1.92
19,AGCTCTAGGTAACCAAGTTCAGTGAATGCCGAAC,0.348
